Screens deposited in PubChem by several laboratories.
PfHsp90 yeast 2: growth inhibition of PfHsp90-expressing yeast, primary screen, antimalarial PfHsp90 inhibitor project, S. cerevisiae, BacTiter-Glo luminescence, single point, set 2 | inhibition, % at 9.4 µM | 310,000 tested, 0.32% active | BacTiter-Glo ATP, 48 h; yeast lacking PDR1 and PDR3 efflux regulators;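 active = every replicate shows inhibition above about 80%, whatever the replicate mean, limit read from the data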
tim23-1 inh: growth inhibitors of tim23-1 mutant yeast, primary screen, luminescence, uHTS; S. cerevisiae tim23-1 growth, BacTiter-Glo luminescence, 24 h; inhibition, % at 20 µM; 330,000 tested, 1.3% active; AID 463212, 2010;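 active = growth inhibition of the mutant yeast at or above 50%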;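 also: temperature-sensitive mutant grown at 25 °C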
V-ATPase pHluor: regulators of yeast V-ATPase proton pumping, primary screen, pHLuorin cytosolic pH fluorescence | AID 504577, 2011 | S. cerevisiae | 350,000 tested, 0.37% active | response, % at 10 µM; in the data active = response mostly above about 7.3%, no sharp cut-off; inactive = mostly below about 5.4%; also: actives read high
SKKanGAS inh: S. pyogenes SKKanGAS growth inhibitors in kanamycin, primary screen, streptokinase expression inhibitor project, SKKanGAS strain, BacTiter-Glo luminescence; 6 h; inhibition, % at 7.5 µM; 300,000 tested, 1.3% active;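 active = mean replicate score, as percent of positive control median, at least 50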;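 also: strain carries kanamycin resistance gene driven by streptokinase promoter and grows in 40 µg/ml kanamycin; loss of luminescence reflects streptokinase promoter inhibition or plain growth inhibition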
tim10-1 inh: growth inhibitors of tim10-1 mutant yeast, primary screen, luminescence, uHTS. S. cerevisiae tim10-1 ts strain growth, BacTiter-Glo, 24 h. inhibition, % at 20 µM. 330,000 tested, 2.2% active. AID 463190, 2010;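 active = inhibition of at least 40%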;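 also: mutant grown at 25 °C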
TIM10 inh: growth inhibitors of isogenic TIM10 control yeast, primary screen, counter-screen for tim10-1 yeast inhibitor project, luminescence, uHTS. S. cerevisiae TIM10 strain growth, BacTiter-Glo luminescence, 24 h. inhibition, % at 10 µM. 330,000 tested, 1.4% active. AID 463195, 2010;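 active = inhibition of 40% or more at the single tested concentration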;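 also: wild-type TIM10 isogenic control strain grown at permissive 25 °C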
tim10-1 confirm: growth inhibitors of tim10-1 mutant yeast, confirmation, single concentration, luminescence, S. cerevisiae | AID 463213, 2010 | inhibition, % at 20 µM | S. cerevisiae tim10-1 ts strain growth, BacTiter-Glo, 24 h | 7,400 tested, 56% active | shares compounds with tim10-1 inh;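 active = inhibition of yeast growth at or above a set limit in either of two repeat tests at 20 µM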;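 also: tim10-1 mutant grown at permissive 25 °C to find synthetic lethal compounds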
TIM10 conf: growth inhibitors of wild-type TIM10 yeast, confirmation, counter-screen for tim10-1 synthetic lethality project, single concentration, luminescence, S. cerevisiae; shares compounds with TIM10 inh; S. cerevisiae tim10 strain growth, BacTiter-Glo luminescence, 24 h; inhibition, % at 10 µM; 4,600 tested, 63% active;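 active = inhibition of yeast growth at or above a set limit in either of two replicates at 10 µM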; also: this counterscreen used the strain with wild-type TIM10
Each line names hits and unclear results; the compound was inactive in the other large screens (follow-up assays come after a bar, where shown). An excerpt weighted towards active compounds, which were near 4.6% of everything screened.

CN(C(=O)C1CCC(=O)N(CCCN2CCCC2=O)C1)C(C1CC1)C1CC1 (stereo not drawn)	none
O=C(c1cccc(-c2ccccc2)c1)N1CC[C@@H](N2CCC(O)CC2)[C@H](O)C1	none
O=C(CN1CCCc2ccccc21)N/N=C/c1c(O)ccc2ccccc12	none
COc1ccc(CCNC(=S)NC(=O)c2cccc(Cl)c2)cc1OC	tim10-1 inh 48, TIM10 inh 40 (no result: PfHsp90 yeast 2) | tim10-1 confirm 30 | TIM10 conf 41
O=C(ON=C1CCN(S(=O)(=O)c2ccccc2)CC1)c1cccc(Cl)c1	tim10-1 inh 66, TIM10 inh 47 (no result: PfHsp90 yeast 2) | tim10-1 confirm 67 | TIM10 conf 55
CCOC(=O)N1CCN(C(=O)CN(C)S(=O)(=O)c2ccc(OCC)cc2)CC1	none
CC(C)OC(=O)CN1C(=O)S/C(=C/c2ccc(N3CCCCC3)o2)C1=O	PfHsp90 yeast 2 inconclusive, tim10-1 inh 46, TIM10 inh 46 | tim10-1 confirm 72 | TIM10 conf 83
COc1ccc(-c2cn3cc(C)ccc3n2)cc1OC	tim10-1 inh 50, TIM10 inh 67 | tim10-1 confirm 43 | TIM10 conf 60
Cc1cc(=O)oc2c(C)c(OC3CCCCC3=O)ccc12 (stereo not drawn)	none
Cc1cccc(CC(=O)NCCS(=O)(=O)N2CCN(c3cccc(Cl)c3)CC2)c1	none
COc1ccccc1NCC(O)Cn1c2ccccc2c2ccccc21 (stereo not drawn)	tim10-1 inh 52, TIM10 inh 42 | tim10-1 confirm inactive | TIM10 conf 40
COc1ccc2c(c1)[nH]c1c(N3CCN(Cc4ccc5c(c4)OCO5)CC3)ncnc12	tim10-1 inh 47, TIM10 inh 47 | tim10-1 confirm 42 | TIM10 conf inactive
O=C(COC(=O)c1ccc(S(=O)(=O)Nc2ccccc2)cc1)NCCC1=CCCCC1	none
CCCN1C(=O)/C(=C/c2ccc(C)s2)NC1=S	tim10-1 inh 47, TIM10 inh 45 | tim10-1 confirm inactive | TIM10 conf 40
C=C(C)COC(=O)C1CC2OC2CC1C(=O)OCC(=C)C (stereo not drawn)	none (no result: PfHsp90 yeast 2, tim23-1 inh, SKKanGAS inh, tim10-1 inh, TIM10 inh)
CN(CC(=O)Nc1ccc(Cl)c(Cl)c1)C(=O)C12CC3CC(CC(C3)C1)C2	tim10-1 inh 45, TIM10 inh 60 | tim10-1 confirm inactive | TIM10 conf 53
CSc1ccc(S(=O)(=O)NCc2ccc(Cl)cc2Cl)cc1	tim10-1 inh 47, TIM10 inh 46 | tim10-1 confirm 39 | TIM10 conf 39
COc1ccc(-n2c(-c3ccc(Br)cc3)c[n+]3c2SC(C)C3)cc1 (stereo not drawn)	none
COc1ccccc1N=c1oc2cc(O)ccc2cc1C(N)=O	PfHsp90 yeast 2 97, SKKanGAS inh 70, tim10-1 inh 47, TIM10 inh 40 | tim10-1 confirm 48 | TIM10 conf 33
CC(=O)Nc1ccc(S(=O)(=O)N2CCN(C(=O)c3ncoc3-c3ccc(F)cc3)CC2)cc1	none
Cc1ccc(/C=C/C(=O)c2ccccc2O)cc1	none
Cc1c(C(=O)NCc2cccnc2)oc2ccc(S(=O)(=O)N3CCCCC3)cc12	none
CCOC(=O)c1ccccc1N1C(=O)CSC1=S	tim10-1 inh 49, TIM10 inh 48 | tim10-1 confirm inactive | TIM10 conf 45
Cc1cc(C(F)F)n2nc(C(=O)Nc3sc4c(c3C#N)CCC(C)C4)nc2n1 (stereo not drawn)	tim10-1 inh 57, TIM10 inh 42 (no result: PfHsp90 yeast 2) | tim10-1 confirm 48 | TIM10 conf 42
CCc1ccccc1NC(=S)/N=C(\N)Nc1nc(C)c2cc(C)ccc2n1	tim10-1 inh 45, TIM10 inh 44 | tim10-1 confirm inactive | TIM10 conf inactive
O=C(NCc1ccco1)c1ccccc1Nc1ccc(F)cc1	tim10-1 inh 52, TIM10 inh 44 (no result: SKKanGAS inh) | tim10-1 confirm 47 | TIM10 conf 36
